Experimental data taken from PubChem BioAssay AID1445 (SRMLSC, 2008).
The campaign covered roughly 220,000 compounds. About 910 (0.41%) were called active. The sample as a whole holds a higher share of actives than the screen did. Measured potencies and affinities stand elsewhere. A number with no mark means an inactive call.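 The calls were made as follows: active = primary inhibition above the hit cutoff, then over 50% inhibition at one or more dose response concentrations (cut at about 23% in these data, passing the limit was not always enough); inconclusive = conflicting primary data, or primary hits not chosen for dose response; inactive = low primary inhibition, or under 50% at every dose.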

Each compound was assayed against Aminopeptidase N (Plasmodium falciparum (isolate 3D7)) (UniProt O96935) (assay: P. falciparum M1AAP inhibitors, biochemical, fluorogenic H-Leu-NHMec substrate, 1536-well (AID 1445;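 also: plate controls were DMSO full reaction for no effect and no enzyme background for full effect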)). Settings: recombinant M1AAP, H-Leu-NHMec fluorogenic kinetic assay; at 30 µM, stronger effect = higher value unless noted.
Aminopeptidase N (Plasmodium falciparum (isolate 3D7)), sequence (O96935 whole entry, looked up): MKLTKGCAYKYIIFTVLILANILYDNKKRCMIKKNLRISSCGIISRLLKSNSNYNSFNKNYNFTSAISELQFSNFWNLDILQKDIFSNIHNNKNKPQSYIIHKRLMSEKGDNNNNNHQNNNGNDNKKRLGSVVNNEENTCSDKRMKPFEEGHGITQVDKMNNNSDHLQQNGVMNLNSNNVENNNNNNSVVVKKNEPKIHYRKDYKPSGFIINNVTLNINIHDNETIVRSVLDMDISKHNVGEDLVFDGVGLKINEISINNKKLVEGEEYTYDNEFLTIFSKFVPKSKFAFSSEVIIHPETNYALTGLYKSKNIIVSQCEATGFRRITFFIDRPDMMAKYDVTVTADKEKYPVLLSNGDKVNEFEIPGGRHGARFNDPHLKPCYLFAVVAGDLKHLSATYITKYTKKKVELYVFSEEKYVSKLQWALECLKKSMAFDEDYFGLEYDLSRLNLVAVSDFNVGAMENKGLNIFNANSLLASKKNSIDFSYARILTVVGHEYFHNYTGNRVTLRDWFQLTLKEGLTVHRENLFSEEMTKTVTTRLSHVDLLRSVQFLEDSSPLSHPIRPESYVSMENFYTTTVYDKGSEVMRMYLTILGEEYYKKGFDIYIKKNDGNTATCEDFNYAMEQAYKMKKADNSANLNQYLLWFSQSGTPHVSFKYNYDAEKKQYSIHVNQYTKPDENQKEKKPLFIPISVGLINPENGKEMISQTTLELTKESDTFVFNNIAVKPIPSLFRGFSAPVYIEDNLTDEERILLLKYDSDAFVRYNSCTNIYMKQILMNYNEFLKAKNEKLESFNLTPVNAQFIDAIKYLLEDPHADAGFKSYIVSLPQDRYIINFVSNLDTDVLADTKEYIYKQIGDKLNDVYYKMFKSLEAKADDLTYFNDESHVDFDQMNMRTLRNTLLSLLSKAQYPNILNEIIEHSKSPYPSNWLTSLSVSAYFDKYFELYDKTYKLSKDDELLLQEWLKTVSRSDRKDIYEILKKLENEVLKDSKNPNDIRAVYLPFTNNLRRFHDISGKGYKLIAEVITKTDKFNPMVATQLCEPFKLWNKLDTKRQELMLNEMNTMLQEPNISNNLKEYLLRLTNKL

Structure (SMILES) | inhibition
CC(=O)Nc1ccccc1-c1nc2ccc(C(=O)N3CCN(c4ccccc4)CC3)cc2[nH]c1=O | 28% (active)
Cc1oc(C)c2c(=O)ccc3c(c12)OC(N)=C(C#N)C3c1ccc(F)cc1 (configuration not stated) | 3.21%
C/C(=N/NS(=O)(=O)c1ccc(C)cc1)c1ccc(NC(=O)C(F)(F)F)cc1 | 2.89%
CCc1cc2ccccc2nc1SCC(=O)Nc1cc(OC)c(OC)cc1C(=O)O | 6.44%
Cc1nc2ccccc2c2oc(C(=O)N3CCN(C4CCCCC4)CC3)cc12 | 0.64%
CC(=O)N1CCN(Cc2nc3cc(NC(=O)c4cccc(Br)c4)ccc3n2C)CC1 | 4.84%
CCCCc1nc(NCCNC(=O)c2ccccc2)c(C#N)c2c1CSC(C)(C)C2 | 24.4% (active)
COc1ccccc1-c1ccc(SCC(=O)NCCc2ccccc2)nn1 | 10.8%
CC(=O)C1=C(O)C(=O)N(C2CCCCC2)C1c1ccccc1 (configuration not stated) | 10.2%
Cc1cc(NC(=O)Nc2cccs2)no1 | 6.28%
CCCCCn1c(-c2ccco2)nc2nc3ccccc3nc21 | 13%
Cc1ccc(OCC(=O)NNC(=O)C(=O)NC(C)(C)C)cc1 | 13.2%
Cc1oc2c(cc(NS(=O)(=O)c3cccs3)c3ccccc32)c1C(=O)OC(C)C | 3.76%
CCCN(Cc1ccccc1)C(=S)Nc1ccc(C(C)=O)cc1 | 0.74%
CC1CCN(Cc2c(O)ccc3c(=O)c(-c4nc5ccccc5s4)c(N)oc23)CC1 | 2.55%
O=c1[nH]c2ccc(Cl)cc2c(-c2ccccc2)c1N1CCOCC1 | -3.98%
CCOc1ccc(N2CC(=O)N/C2=N\c2nc(C)cc(C)n2)cc1 | 0.69%
CC(=O)Nc1c(C(=O)c2ccccc2)oc2ccccc12 | 10.6%
O=C(NC(NC(=S)Nc1ccc(Cl)c(Cl)c1)C(Cl)(Cl)Cl)c1ccco1 (configuration not stated) | 9.33%
CC1(C)Cc2c(sc3c2c(N)nc(=S)n3Cc2ccc(Br)cc2)CO1 | 5.16%
Cc1nn(Cc2ccccc2)c(Cl)c1/C=C1\NC(=S)NC1=O | 4.75%
O=C(c1c(Cl)cccc1Cl)N1CCCCCC1 | 4.43%
O=C1C2CC=C(Cl)CC2C(=O)N1CCN1CCOCC1 (configuration not stated) | 2.4%

Structure (SMILES) | inhibition
CC(c1ccccc1)N1C(=O)c2ccccc2C1O (configuration not stated) | 0.46%
CCCN=C(C)C1=C(O)c2ccccc2C1=O | 3.71%
CC(=O)c1ccc(NC(=S)NC(NC(=O)c2ccco2)C(Cl)(Cl)Cl)cc1 (configuration not stated) | 11.3%
N#Cc1cc2c(nc1SCc1ccccc1)CCC2 | -3.56%
CC(=O)c1ccccc1OC(=O)c1c(F)cccc1F | 3.59%
O=C(NNC(=O)C1CCN(S(=O)(=O)c2cccc(C(F)(F)F)c2)CC1)C1CC1 | -0.46%
COc1cc(N2CN=c3s/c(=C\c4ccccn4)c(=O)n3C2)cc(OC)c1OC | 5.01%
COC(=O)CSC1=C(C#N)C(c2ccc(C(C)C)cc2)CC(=O)N1 (configuration not stated) | 23.7% (active)
COC(=O)c1c[nH]n2c(=O)c(Cl)c(C)nc12 | 0.19%
CC(C)NC(=O)CSc1nnc(-c2ccc(F)cc2)c2ccccc12 | 0.8%
Cc1cc(C)n2cc(CSc3ccc(Br)cc3)nc2n1 | -0.36%
COC(=O)c1cc(=O)n(Cc2ccc3c(c2)OCO3)c(=Nc2ccccc2)s1 | 26.5% (active)
COC(=O)CCC(=O)N1CCOCCOCCOCC1 | 3.89%
COc1ccc(C(=O)N/N=C/c2c(CO)cnc(C)c2O)cc1 | 14.8%
C=CCOC(=O)C(=O)/C=C/c1csc2ccccc12 | 1.93%
O=C(COc1cccc2cccnc12)Nc1ccccc1 | -0.06%
O=C1Nc2ccc(F)cc2C12Nc1ccccc1-c1nnc(SCc3ccccc3Cl)nc1O2 (configuration not stated) | 14.4%
Cc1cc(C)n(-c2ccc(Oc3ccccc3)c(S(=O)(=O)O)c2)n1 | 1.18%
COCCCN(C(=O)c1cc2c(s1)CCC2)c1c(N)n(Cc2ccccc2)c(=O)[nH]c1=O | -2.38%
Cc1ccc(-c2ccc(/C=N\NC(=O)c3cc4c(ccc5ccccc54)o3)o2)cc1[N+](=O)[O-] | 2.34%
CN(CC(=O)Nc1cccc2ccccc12)C(=O)/C=C/c1cccs1 | 16.9%
O=C(O)c1c2c(nc3ccc(S(=O)(=O)N4CCC(C(=O)N5CCCCC5)CC4)cc13)CCCC2 | 4.87%
CC1C(=O)CC(c2ccccc2)N(C)C1c1ccccc1 (configuration not stated) | -1.3%

Structure (SMILES) | inhibition
COc1cc(/C=C2/C(=N)N3C(c4ccccc4)=CSC3=NC2=O)ccc1OCC(=O)O | 8.04%
Cc1cccc(N2CCN(Cc3cnc(Cl)s3)CC2C)c1 (configuration not stated) | 3.39%
CCCn1c2c(c(O)c(C(=O)Nc3ncccc3C)c1=O)CCCC2 | 5.08%
CN(Cc1c(O)ccc2c1oc(=O)c1ccccc12)C1CCCCC1 | 5.6%
O=C(O)c1cccc(CSc2n[nH]c(-c3ccc(Cl)cc3Cl)n2)c1 | 7.08%
COc1ccc(/C=C/C(=O)NCC2COc3ccccc3O2)c(OC)c1 (configuration not stated) | 6.8%
Nc1nc(COc2ccc3ccccc3c2)cs1 | -0.25%
CCOC(=O)N1CCN(C(=O)c2cnn3ccccc23)CC1 | 10.3%
COc1ccc(-n2ncc(N(C)n3cccc3)c(Cl)c2=O)cc1 | 4.45%
COC(=O)N/N=C/c1cc(OC)c(O)c([N+](=O)[O-])c1 | 14.3%
Nn1c(SCC(=O)NC2CCCCC2)nnc1-c1ccccc1 | 3.83%
CN(C)CC(C)(C)CNC(=S)Nc1ccc(S(=O)(=O)N2CCOCC2)cc1 | 2.96%
CCCc1ccc(-c2cc(NC(=O)CSc3n[nH]c(N)n3)n(-c3ccccc3)n2)cc1 | -9.14%
COc1cccc(C(=O)OCC(=O)c2c[nH]c3ccccc23)c1O | 6.87%
CS(=O)(=O)N(Cc1ccc(C(=O)NC2CCCCC2O)cc1)c1ccccc1 (configuration not stated) | 4.69%
COc1ccc(S(=O)(=O)N2CCC(NC(=O)C(Cc3cccc(OC)c3OC)NC(C)=O)CC2)cc1 (configuration not stated) | 12.2%
O=C(NCc1ccccc1)C12CC3CC(CC(C3)C1)C2 | -3.07%
CCO[C@H]1OC(C(=O)N2CCOCC2)=C[C@@H](c2ccc(Br)cc2)[C@@H]1CCCO | -2.33%
N=C1/C(=C\c2ccc(-c3cccc(Cl)c3)o2)C(=O)N=C2SC=C(c3ccccc3)N12 | 15.9%
CC(=O)Nc1ccc(-c2csc(N/N=C(/C)c3ccccc3)n2)cc1 | 11.9%
CCC1=NN2C(=N)/C(=C/c3cc(C)n(Cc4ccccc4)c3C)C(=O)N=C2S1 | 1.28%
CCOc1cc(C(=O)N(C)Cc2cc3ccccc3[nH]c2=O)cc(OCC)c1OCC | 4.4%
COc1ccc(Nc2cc(Cl)nc(N)n2)cc1 | 4.08%

Structure (SMILES) | inhibition
O=C(Nc1cccc2oc(=O)ccc12)c1ccc([N+](=O)[O-])cc1[N+](=O)[O-] | 8.2%
CC(=O)Nc1ccc2nc(SCC(=O)N3CCOCC3)sc2c1 | 2.3%
Nc1ccc2c(c1)nc(Cc1ccccc1)n2CCO | 9.11%
COc1ccc(NC(=O)C2CCN(S(C)(=O)=O)CC2)cc1Cl | 4.6%
COC(=O)[C@H](CC(C)C)NC(=O)NCc1ccc(Cl)cc1 | 5.26%
O=C(O)c1ccc(CNC(=O)c2ccccc2NC(=O)c2ccc([N+](=O)[O-])cc2)cc1 | 1.28%
O=C1C2C3C=CC(C4CC34)C2C(=O)N1/N=C/c1ccc(-c2ccc([N+](=O)[O-])cc2)o1 (configuration not stated) | 7.6%
CCCCCn1c(NC2CCCCC2)nc2c1c(=O)[nH]c(=O)n2C | 9.39%
CCOC(=O)c1[nH]c2c(c1C)C(=O)CC(c1ccco1)C2 (configuration not stated) | 15.3%
CCOC(=O)CSc1ccc(S(=O)(=O)N2CCCC2)cc1[N+](=O)[O-] | -0.65%
N#Cc1c(N)sc(=S)c2c1CCCCC2 | 23.8% (active)
O=C(CSc1nc2c(c(=O)n1-c1ccc(F)cc1)SCC2)NCC1CCCO1 (configuration not stated) | 15.6%
CCN(CC)CCCOC(=O)c1ccc(OC)cc1O | 1.55%
O=C(Nc1cccc(NC(=O)c2cccs2)c1)c1ccco1 | 14.8%
COc1cccc2[nH]c3c(=O)n(CCCN4CCOCC4)cnc3c12 | 4.76%
O=C(CN1CCN(c2ccccc2)CC1)Nc1nnc(-c2ccccc2)s1 | -5.83%
O=C(Cn1nc(Cl)nc1Cl)Nc1ccccc1 | 0.91%
CC(C)(C)N1C(=O)c2ccccc2NC(=O)N1Cc1ccc(Br)cc1 | 2.07%
Clc1ccc(N2N=C(c3cccs3)CC2c2ccco2)cc1 (configuration not stated) | 4.39%
CS(=O)(=O)N1CCC(C(=O)NCc2ccc3c(c2)OCO3)CC1 | 21.2%
O=C(NCc1cccs1)C1CCCN(S(=O)(=O)c2ccc3c(c2)OCO3)C1 (configuration not stated) | 8.66%
CC(NCC1(N2CCOCC2)CCCCC1)C(=O)Nc1ccc(Cl)cc1Cl (configuration not stated) | -2.83%
Cn1cc(Br)c(C(=O)Nc2ncc(Br)s2)n1 | 3.9%
